Results reported in PubChem BioAssay.
The source made the active and inactive calls.

Key:
[1] = E. coli DRC41 culture turbidity changes, primary screen, E. coli filamentation inducer project, strain DRC41, OD650, 48 h (AID 1152);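 also: E. coli MC1000 strain DRC41 lacking acrAB efflux pump and sulA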; details: E. coli DRC41 (acrAB sulA), higher = more signal, called active from +8 up or from −8 down
[2] = small-molecule binders of probe aLefty1, primary screen, biochemical, small-molecule microarray, 635/667 nm fluorescence (AID 1153); details: higher = more signal;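 also: score merges spot fluorescence with signal-to-noise ratio from the scanned slide images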
[3] = PSAC antagonists in infected red cells, primary screen, cell-based, P. falciparum Indochina, OD700, 1 h (AID 1154); details: P. falciparum Indochina infected RBC osmotic lysis, higher = more signal, called active from +8 up or from −8 down
[4] = PSAC antagonists in infected red cells, primary screen, cell-based, P. falciparum Indochina, OD700, 2 h (AID 1155);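 also: lysis reports solute entry through the parasite surface anion channel PSAC; channel blockers reduce lysis of infected cells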; details: P. falciparum Indochina infected erythrocytes, osmotic lysis OD700; higher = more signal, called active from +8 up or from −8 down
[5] = osmotic lysis modulators in infected erythrocytes, primary screen, PSAC antagonist project, cell-based, P. falciparum Indochina, OD700, 3 h (AID 1156); details: higher = more signal, called active from +8 up or from −8 down
[6] = PSAC antagonists in infected red cells, primary screen, cell-based, P. falciparum Indochina, OD700, 18 h (AID 1157); details: P. falciparum Indochina infected erythrocytes, osmotic lysis OD700, 18 h; higher = more signal, called active from +8 up or from −8 down
[7] = modulators of S6 phosphorylation in cells, primary screen, cell-based, A549, cytoblot, luminescence, serum-stimulated (AID 1158); details: A549 phospho-S6 cytoblot, 5 h, higher = more signal;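 also: serum-stimulated A549 lung adenocarcinoma cells; signal is phosphorylated S6 detected by cytoblot immunostaining with HRP secondary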
[8] = target: NADPH oxidase 2 (Homo sapiens) (UniProt P04839); experiment: NOX2-dependent H2O2 signal modulators, primary screen, NOX inhibitor project, cell-based, HEK293-NOX2, PMA-stimulated, Amplex Red fluorescence (AID 1159); details: 45 min, higher = more signal, called active from +8 up or from −8 down; also: test concentration not given here
[9] = target: NADPH oxidase 4 (Homo sapiens) (UniProt Q9NPH5); experiment: NOX4-dependent H2O2 signal modulators, primary screen, NOX inhibitor project, cell-based, HEK293-NOX4, tetracycline-induced, Amplex Red fluorescence (AID 1160); details: 45 min, higher = more signal, called active from +8 up or from −8 down
[10] = target: NADPH oxidase 5 (Homo sapiens) (UniProt Q96PH1); experiment: NOX5-dependent H2O2 signal modulators, primary screen, NOX inhibitor project, cell-based, HEK293-NOX5, Amplex Red fluorescence (AID 1161); details: HEK293-NOX5, ionomycin, 45 min, higher = more signal
[11] = A549 cell viability effects, profiling panel, calcein-AM fluorescence, 48 h, basal (AID 1162); details: higher = more signal; also: test concentration not given here
[12] = adipocyte viability effects, profiling panel, cell-based, 3T3-L1 adipocytes, calcein-AM fluorescence, 48 h, basal (AID 1163); details: 3T3-L1 adipocytes viability, higher = more signal; also: test concentration not given here
[13] = HepG2 cell viability effects, profiling panel, calcein-AM fluorescence, 48 h, basal (AID 1164); details: higher = more signal; also: test concentration not given here
[14] = MM1S cell viability effects, profiling panel, calcein-AM fluorescence, 48 h, basal (AID 1165); details: higher = more signal;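 also: viability of MM1S multiple myeloma cells under basal unstimulated conditions; test concentration not given here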
[15] = basal RPMI8226 viability, no added stimulus, profiling panel, cell-based, calcein-AM fluorescence, 48 h, PK04 Diversity Set (AID 1166); details: RPMI8226 myeloma viability, higher = more signal;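 also: cells grown under basal conditions without added stimulus; test concentration not given here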
[16] = basal HepG2 mitochondrial membrane potential changes, profiling panel, cell-based, JC-1 fluorescence, 24 h, 100 nL compound (AID 1167); details: higher = more signal; also: test concentration not given here
[17] = basal 3T3-L1 adipocyte mitochondrial potential changes, profiling panel, cell-based, JC-1 fluorescence, 3T3-L1 adipocytes, 24 h, 100 nL compound (AID 1168); details: JC-1 mitochondrial fluorescence, higher = more signal, called active from +8 up or from −8 down; also: test concentration not given here
[18] = basal RPMI8226 mitochondrial membrane potential changes, profiling panel, cell-based, JC-1 fluorescence, 24 h, 100 nL compound (AID 1169); details: RPMI8226 myeloma, JC-1 mitochondrial potential fluorescence, higher = more signal; also: test concentration not given here
[19] = basal MM1S mitochondrial membrane potential changes, profiling panel, cell-based, JC-1 fluorescence, 24 h, 100 nL compound (AID 1170); details: higher = more signal; also: test concentration not given here
[20] = A549 lung cancer cell viability effects, profiling panel, resazurin fluorescence, 24 h, PK04 Diversity Set (AID 1171); details: higher = more signal, called active from +8 up or from −8 down; also: test concentration not given here

Chain of NADPH oxidase 5 (Homo sapiens) (Q96PH1 whole entry, looked up): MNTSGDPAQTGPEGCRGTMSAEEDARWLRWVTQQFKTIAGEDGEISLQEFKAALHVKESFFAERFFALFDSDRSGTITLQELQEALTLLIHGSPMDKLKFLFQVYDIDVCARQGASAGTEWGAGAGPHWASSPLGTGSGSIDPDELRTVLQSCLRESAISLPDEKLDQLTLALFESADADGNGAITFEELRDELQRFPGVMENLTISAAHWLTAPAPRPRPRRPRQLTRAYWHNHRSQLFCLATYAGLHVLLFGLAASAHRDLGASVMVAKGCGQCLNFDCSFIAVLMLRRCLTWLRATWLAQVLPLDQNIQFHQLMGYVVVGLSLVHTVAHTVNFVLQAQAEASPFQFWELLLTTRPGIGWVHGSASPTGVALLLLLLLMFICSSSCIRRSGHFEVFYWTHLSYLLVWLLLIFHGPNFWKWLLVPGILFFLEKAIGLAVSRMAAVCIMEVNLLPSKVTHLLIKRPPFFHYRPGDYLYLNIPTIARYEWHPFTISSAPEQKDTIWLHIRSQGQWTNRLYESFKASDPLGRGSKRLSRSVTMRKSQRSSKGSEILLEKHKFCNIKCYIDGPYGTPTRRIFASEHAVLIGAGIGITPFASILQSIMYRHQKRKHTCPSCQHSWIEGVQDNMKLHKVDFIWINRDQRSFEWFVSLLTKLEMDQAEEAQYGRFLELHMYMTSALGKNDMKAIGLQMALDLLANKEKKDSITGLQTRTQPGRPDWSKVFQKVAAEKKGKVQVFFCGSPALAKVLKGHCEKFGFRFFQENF
Chain of NADPH oxidase 2 (Homo sapiens) (P04839 whole entry, looked up): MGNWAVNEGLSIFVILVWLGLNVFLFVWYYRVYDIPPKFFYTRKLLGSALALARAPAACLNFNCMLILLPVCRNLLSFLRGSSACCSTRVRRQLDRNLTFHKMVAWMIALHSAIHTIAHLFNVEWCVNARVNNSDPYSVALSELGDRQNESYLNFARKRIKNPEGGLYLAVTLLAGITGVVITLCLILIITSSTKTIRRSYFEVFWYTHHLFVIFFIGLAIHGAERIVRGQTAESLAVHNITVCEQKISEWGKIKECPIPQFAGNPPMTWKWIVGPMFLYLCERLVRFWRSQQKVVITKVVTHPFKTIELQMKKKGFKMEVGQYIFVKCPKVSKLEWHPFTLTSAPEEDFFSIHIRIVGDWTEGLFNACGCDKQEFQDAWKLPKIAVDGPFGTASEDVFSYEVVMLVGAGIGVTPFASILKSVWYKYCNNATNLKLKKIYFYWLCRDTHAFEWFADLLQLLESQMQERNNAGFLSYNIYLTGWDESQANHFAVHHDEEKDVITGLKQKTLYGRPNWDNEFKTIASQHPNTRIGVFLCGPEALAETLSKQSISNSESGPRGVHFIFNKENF
Chain of NADPH oxidase 4 (Homo sapiens) (Q9NPH5 whole entry, looked up): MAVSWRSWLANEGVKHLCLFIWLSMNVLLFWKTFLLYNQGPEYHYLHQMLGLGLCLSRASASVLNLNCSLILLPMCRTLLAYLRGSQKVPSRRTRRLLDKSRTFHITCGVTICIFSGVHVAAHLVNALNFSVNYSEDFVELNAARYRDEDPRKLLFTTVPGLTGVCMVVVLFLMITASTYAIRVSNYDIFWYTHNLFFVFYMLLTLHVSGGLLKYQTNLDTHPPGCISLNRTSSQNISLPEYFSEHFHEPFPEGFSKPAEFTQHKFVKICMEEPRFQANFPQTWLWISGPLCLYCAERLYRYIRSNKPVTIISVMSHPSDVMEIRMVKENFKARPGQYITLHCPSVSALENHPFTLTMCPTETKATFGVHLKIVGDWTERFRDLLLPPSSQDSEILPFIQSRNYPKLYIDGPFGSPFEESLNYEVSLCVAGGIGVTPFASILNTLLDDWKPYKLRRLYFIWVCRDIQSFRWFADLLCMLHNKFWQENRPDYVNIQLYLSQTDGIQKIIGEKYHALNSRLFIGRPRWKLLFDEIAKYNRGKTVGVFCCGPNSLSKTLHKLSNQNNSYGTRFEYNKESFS

Row | SMILES | z-score [1] | composite z-score [2] | z-score [3] | z-score [4] | z-score [5] | z-score [6] | z-score [7] | z-score [8] | z-score [9] | z-score [10] | z-score [11] | z-score [12] | z-score [13] | z-score [14] | z-score [15] | z-score [16] | z-score [17] | z-score [18] | z-score [19] | z-score [20]
1 | C=C(CCCC)C(=O)CC[C@H](OC(=O)c1ccccc1-c1ccccc1C(=O)O)c1cccc(OCCO)c1 | -0.497 (inactive) | -0.147 | 8.46 (active) | 1.77 (inactive) | 1.97 (inactive) | 0.478 (inactive) | -0.363 | 0.976 (inactive) | -0.462 (inactive) | -1.74 | -0.186 | 0.415 | -0.73 | -3.37 | -2.88 | -0.789 | 0.379 (inactive) | -0.451 | -0.507 | -0.611 (inactive)
2 | O=C1O[C@H](c2ccccc2)[C@H](c2ccccc2)N2[C@H]1[C@@H](C(=O)Nc1nc3ccccc3s1)[C@]1(C(=O)Nc3ccccc31)[C@H]2c1ccccc1OCCO | 0.185 (inactive) | 0.347 | 7.3 (inactive) | 5.1 (inactive) | -5.41 (inactive) | 1.79 (inactive) | 0.354 | 1.47 (inactive) | 0.862 (inactive) | 1.86 | -1.59 | 0.842 | -1.97 | -1.61 | -3.67 | -2.27 | 4.1 (inactive) | -1.16 | -1.37 | -2.35 (inactive)
3 | CCOC(=O)C1=C[C@@H](C(C)(C)C)N(S(=O)(=O)c2ccc(C)cc2)[C@H]1c1ccc(OC)cc1 | -0.0371 (inactive) | 0.235 | 1.44 (inactive) | 1.11 (inactive) | 0.457 (inactive) | 0.71 (inactive) | -0.454 | -1.67 (inactive) | 0.244 (inactive) | 1.65 | 0.279 | -0.276 | -0.778 | -1.04 | -1.23 | 4.09 | -0.305 (inactive) | -0.589 | -0.676 | 2.62 (inactive)
4 | C=CCNC(=O)[C@@H]1[C@H]2C(=O)O[C@H](c3ccccc3)[C@H](c3ccccc3)N2[C@H](c2ccc(OCCO)cc2)[C@@]12C(=O)N(C(=O)OCCOC)c1ccccc12 | 0.127 (inactive) | 0.258 | 3.15 (inactive) | 1.27 (inactive) | -0.947 (inactive) | 0.442 (inactive) | -0.296 | 0.406 (inactive) | 0.789 (inactive) | -0.0693 | -0.514 | 0.484 | 0.332 | 0.374 | -0.562 | 2.15 | 0.89 (inactive) | -1.05 | 0.332 | -0.0659 (inactive)
5 | COCCCNC(=O)[C@]1(Cc2ccccc2CN=[N+]=[N-])N=C(c2ccc(OCCCO)cc2)O[C@@H]1c1ccccc1N=[N+]=[N-] | 0.913 (inactive) | 0.87 | 33.7 (active) | 31.2 (active) | 1.91 (inactive) | 8.54 (active) | 0.0038 | -0.713 (inactive) | 1.06 (inactive) | 1.42 | -0.532 | -0.541 | -0.576 | -2.96 | -3.93 | 1.27 | 1.16 (inactive) | -1.12 | -2.77 | -2.12 (inactive)
6 | [N-]=[N+]=NCc1ccccc1[C@H]1OC(c2ccc(OCCCO)cc2)=N[C@@]1(CCS(=O)(=O)c1ccccc1)C(=O)NCCN1CCOCC1 | -0.265 (inactive) | 0.877 | 27.1 (active) | 13.2 (active) | 1.38 (inactive) | 1.99 (inactive) | -0.124 | 0.636 (inactive) | 1.33 (inactive) | 1.65 | 1.69 | -0.328 | 1.14 | -1.03 | 0.511 | 0.418 | -0.221 (inactive) | -0.556 | -0.801 | 0.0651 (inactive)
7 | C=CC[C@H](OC(=O)Nc1ccc(SC)cc1)c1ccc(O)c(F)c1 | -0.705 (inactive) | 0.0226 | 23.6 (active) | 4.93 (inactive) | 1.45 (inactive) | 0.966 (inactive) | 0.49 | -5.66 (inactive) | -2.66 (inactive) | -3.08 | -1.24 | -0.152 | -1.82 | -1.59 | -1.64 | -3.17 | 2.25 (inactive) | -0.325 | -0.716 | -1.01 (inactive)
8 | COC(=O)C(CC#Cc1ccc2c(c1)[C@]1(C(=O)N2)[C@H](C(N)=O)[C@H]2C(=O)O[C@H](c3ccccc3)[C@H](c3ccccc3)N2[C@@H]1c1ccccc1OCCO)C(=O)OC | 0.879 (inactive) | 0.0622 | 14.2 (active) | 3.83 (inactive) | 1.02 (inactive) | 1.47 (inactive) | -0.127 | 1.9 (inactive) | 0.723 (inactive) | 0.904 | -0.782 | -0.436 | -4.23 | -3.4 | -4.62 | -0.82 | 4.3 (inactive) | -1.18 | -2.2 | -2.83 (inactive)
9 | CCOC(=O)C1=CC[C@@H](c2ccccc2)N(S(=O)(=O)c2ccc(C)cc2)[C@@H]1C#N | 0.49 (inactive) | 0.082 | 4.46 (inactive) | 0.804 (inactive) | 0.0758 (inactive) | 1 (inactive) | -0.268 | 0.224 (inactive) | -0.615 (inactive) | -0.14 | 0.25 | -0.415 | 0.278 | -3.21 | -2.77 | 0.43 | 0.726 (inactive) | -0.791 | -2.41 | 0.433 (inactive)
